Experimental data reported in the OligoGym collection.
Further: reference of the scale not given here.

These sequences were tested against STRADB (assay: pooled miR-30 sensor sort-seq; sequence = guide strand). Settings: shRNA.
With TAGATTAGTAATTCTGATGTTT the sensor-assay potency score (higher = more potent) was 0.0372.
With TTGATGGCTTGTTATAAGCAGG the sensor-assay potency score (higher = more potent) was -1.06.
TTCTGTAACAGCATCTGAGTTC showed a sensor-assay potency score (higher = more potent) of -0.403.
For TAATCGGTCACTATTTACTGTG, the sensor-assay potency score (higher = more potent) was -0.781.
TACTGTGTGAGTTCCACTGGAG gave a sensor-assay potency score (higher = more potent) of 0.0726.
Work on TACTCCTGTGAATACAGCCATT yielded a sensor-assay potency score (higher = more potent) of -1.43.
TTGCAAACAGAGCTGTACCAAG showed a sensor-assay potency score (higher = more potent) of -0.672.
Sequence TTACTGTGTGAGTTCCACTGGA has a sensor-assay potency score (higher = more potent) of 0.572.

Each sequence was assayed against STRBP in the same assay as above. Settings: shRNA.
TTACTATCCAGAATTTTCCTTA was tested, and the sensor-assay potency score (higher = more potent) was 0.368.
Work on TTTGACTGTATTTAACAGGGTC yielded a sensor-assay potency score (higher = more potent) of 0.301.
Work on TAACAGAACCATTCTCTTGGGT yielded a sensor-assay potency score (higher = more potent) of 0.367.
For TTTCGTTTCATCTTCTTGTTGG, the sensor-assay potency score (higher = more potent) was 0.788.
With TTGATATTTCTCTTCTGTGAGT the sensor-assay potency score (higher = more potent) was -0.566.
In the case of TTCTTCTCCAATTCGTCCCTAA, the sensor-assay potency score (higher = more potent) is reported as 0.053.
With TAAAACTTAAACTTTGAACTGC the sensor-assay potency score (higher = more potent) was 0.571.
For TTTGAGACTCTATACATCCTTC, the sensor-assay potency score (higher = more potent) was -0.328.
In the case of TTGAGTTTGAAGACACTGTTTC, the sensor-assay potency score (higher = more potent) is reported as -0.227.
Sequence TTACACATGATTTTAATCCATT has a sensor-assay potency score (higher = more potent) of -0.986.
